Among the data in PubChem BioAssay are composite z-score and z-score values, retold here.

The nature of assay [1]: small molecules captured by biotinylated probe aFSTL3 – biochemical, small-molecule microarray, fluorescence 635/667, stem cell growth factor project, primary screen (AID 1064).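 Further: measures binding of the biotinylated anti-FSTL3 antibody to printed compounds.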 The settings on record: higher = more signal.
Assay [2] in a line: binders from COS7 lysate, DM2A8 probe, primary screen, torsin A project, cell lysate, small-molecule microarray, fluorescence 635/667 (AID 1065). The settings on record: higher = more signal, COS7 lysate expressing mutant human TOR1A.
The nature of assay [3]: small molecules captured by biotinylated probe aFGF2 – biochemical, small-molecule microarray, fluorescence 635/667, stem cell growth factor project, primary screen (AID 1067).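 Further: measures binding of biotinylated aFGF2 protein to printed compounds on slides; z-score merges feature fluorescence and signal-to-noise across triplicate slides.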 The settings on record: higher = more signal.
Assay [4] is described as follows: small molecules captured by biotinylated probe aFGF10 – biochemical, small-molecule microarray, fluorescence 635/667, stem cell growth factor project, primary screen (AID 1071).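 Further: score merges 667 nm spot intensity and signal to noise from triplicate slides.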 The settings on record: higher = more signal.
Assay [5] addresses Neurogenic locus notch homolog protein 2 (Homo sapiens) (UniProt Q04721). The assay can be described thus: small molecules binding Notch2 protein – biochemical, small-molecule microarray, 635 nm fluorescence, stem cell growth factors, primary screen (AID 1073). The settings on record: higher = more signal.
The target in assay [6] is Pro-neuregulin-1, membrane-bound isoform (Homo sapiens) (UniProt Q02297). The assay is described as follows: small molecules binding neuregulin-1 protein – biochemical, small-molecule microarray, fluorescence 635/667, psychiatric disease protein project, primary screen (AID 1075).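 Further: score combines 667 nm spot fluorescence with signal to noise.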 The settings on record: NRG1 binding, 635 nm fluorescence, higher = more signal.
Assay [7] relates to Neuregulin-1 EGF-like domain. The assay is described as follows: small molecules binding NRG1 EGF domain – biochemical, small-molecule microarray, 635 nm fluorescence, primary screen (AID 1081).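 Further: binding of the protein to compounds printed on small-molecule microarray slides.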 The settings on record: higher = more signal.
The nature of assay [8]: FRG1 expression reporter modulators in myotubes – cell-based, C2C12 myotubes, firefly/Renilla luciferase, luminescence, FRG1 inhibition for FSHD, primary screen (AID 1084). The settings on record: FRG1 promoter luciferase, higher = more signal, called active from +8 up or from −8 down.
Assay [9] can be described thus: small molecules captured by biotinylated probe aFST – biochemical, small-molecule microarray, fluorescence 635/667, stem cell growth factor project, primary screen (AID 1086).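 Further: score merges 667 nm fluorescence with signal-to-noise of each printed compound spot.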 The settings on record: higher = more signal.
The nature of assay [10]: binders of probe aHhip on microarray, primary screen, stem cell growth factor project, biochemical, small-molecule microarray, fluorescence 635/667 (AID 1087).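 Further: score merges spot fluorescence at 667nm with spot signal to noise ratio.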 The settings on record: higher = more signal.
Assay [11] has as its system PRMT1 (protein arginine N-methyltransferase 1). The assay can be described thus: small molecules binding arginine methyltransferase PRMT1 – biochemical, small-molecule microarray, 635 nm fluorescence, primary screen (AID 1088).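 Further: binding of Prmt1 protein to compounds spotted on small-molecule microarray slides.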 The settings on record: higher = more signal.
A short description of assay [12]: growth effects on S. cerevisiae YJM789 – YJM789 clinical isolate, OD600, 24 h, basal, primary screen (AID 1089).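 Further: growth of clinical yeast isolate S. cerevisiae YJM 789 seeded 1000 cells per well; test concentration not given here.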 The settings on record: higher = more signal, called active from +8 up or from −8 down.
Assay [13] in a line: S. pombe growth modifiers, basal conditions – strain 972, OD600, 24 h, no modulator, primary screen (AID 1090).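 Further: basal condition with compound alone and no growth modifier present; test concentration not given here.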 The settings on record: S. pombe 972 growth, higher = more signal, called active from +8 up or from −8 down.
Assay [14] can be described thus: budding yeast growth modifiers under rapamycin – strain BY4716, OD600, 96 h, primary screen (AID 1091). Further: test concentration not given here. The settings on record: S. cerevisiae BY4716 + rapamycin, higher = more signal, called active from +8 up or from −8 down.
For assay [15], the target named is Torsin-1A-interacting protein 2 (Homo sapiens) (UniProt Q8NFQ8). The assay can be described thus: small molecules binding lysate-expressed LULL1 – cell lysate, human LULL1 lysate, 635/667 nm fluorescence, primary screen (AID 1092).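 Further: probe is lysate of COS7 cells overexpressing human LULL1; score merges per-feature 667 nm fluorescence with signal-to-noise.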 The settings on record: small-molecule microarray, hLULL1 lysate binding, 635 nm fluorescence; higher = more signal.
Assay [16] in a line: optical density change of DRC41 E. coli – strain DRC41, OD650, 24 h, E. coli filamentation project, primary screen (AID 1093).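 Further: MC1000 strain lacking acrAB efflux and sulA so SOS filamentation is blocked; test concentration not given here.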 The settings on record: E. coli DRC41 growth, higher = more signal, called active from +8 up or from −8 down.
A short description of assay [17]: probe aLefty2 binding to arrayed compounds – biochemical, biotinylated probe, 635/667 nm fluorescence, primary screen (AID 1094).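 Further: score merges spot fluorescence near 667 nm with spot signal-to-noise ratio.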 The settings on record: small-molecule microarray, higher = more signal.
Assay [18] relates to Noggin (protein binding on small-molecule microarray). The assay is described as follows: small molecules binding Noggin protein – biochemical, 635/667 nm fluorescence, primary screen (AID 1095).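 Further: score merges 667 nm feature fluorescence with signal to noise over triplicate slides.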 The settings on record: 635 nm fluorescence, higher = more signal.
Assay [19] has as its target Neurogenic locus notch homolog protein 3 (Homo sapiens) (UniProt Q9UM47). The assay is described as follows: small molecules binding NOTCH3 protein – biochemical, 635/667 nm fluorescence, primary screen (AID 1096). The settings on record: small-molecule microarray, 635 nm fluorescence, higher = more signal.
The nature of assay [20]: probe aEGFR binding to arrayed compounds – biochemical, biotinylated probe, 635/667 nm fluorescence, primary screen (AID 1097).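 Further: probe is a biotinylated anti-EGFR antibody binding compounds printed on slides; score combines fluorescence near 667 nm and signal to noise of each spot.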 The settings on record: small-molecule microarray, higher = more signal.

Each structure is given as a SMILES string. The source made the active and inactive calls.

Chain of Torsin-1A-interacting protein 2 (Homo sapiens) (Q8NFQ8 whole entry, looked up): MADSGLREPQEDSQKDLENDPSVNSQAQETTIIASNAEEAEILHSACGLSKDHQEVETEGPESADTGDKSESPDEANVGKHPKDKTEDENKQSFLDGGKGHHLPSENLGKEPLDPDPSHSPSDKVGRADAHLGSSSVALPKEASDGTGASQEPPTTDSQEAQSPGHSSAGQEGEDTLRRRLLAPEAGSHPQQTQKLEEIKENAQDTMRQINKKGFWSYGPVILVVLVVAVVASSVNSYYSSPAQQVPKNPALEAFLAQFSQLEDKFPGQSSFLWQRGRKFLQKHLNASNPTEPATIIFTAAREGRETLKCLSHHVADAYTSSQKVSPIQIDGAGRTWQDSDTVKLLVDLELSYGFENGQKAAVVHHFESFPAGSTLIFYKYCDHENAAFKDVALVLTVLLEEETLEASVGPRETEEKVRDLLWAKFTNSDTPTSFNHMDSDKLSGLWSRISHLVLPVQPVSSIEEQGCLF
Chain of Neurogenic locus notch homolog protein 2 (Homo sapiens) (Q04721 whole entry, looked up, canonical isoform): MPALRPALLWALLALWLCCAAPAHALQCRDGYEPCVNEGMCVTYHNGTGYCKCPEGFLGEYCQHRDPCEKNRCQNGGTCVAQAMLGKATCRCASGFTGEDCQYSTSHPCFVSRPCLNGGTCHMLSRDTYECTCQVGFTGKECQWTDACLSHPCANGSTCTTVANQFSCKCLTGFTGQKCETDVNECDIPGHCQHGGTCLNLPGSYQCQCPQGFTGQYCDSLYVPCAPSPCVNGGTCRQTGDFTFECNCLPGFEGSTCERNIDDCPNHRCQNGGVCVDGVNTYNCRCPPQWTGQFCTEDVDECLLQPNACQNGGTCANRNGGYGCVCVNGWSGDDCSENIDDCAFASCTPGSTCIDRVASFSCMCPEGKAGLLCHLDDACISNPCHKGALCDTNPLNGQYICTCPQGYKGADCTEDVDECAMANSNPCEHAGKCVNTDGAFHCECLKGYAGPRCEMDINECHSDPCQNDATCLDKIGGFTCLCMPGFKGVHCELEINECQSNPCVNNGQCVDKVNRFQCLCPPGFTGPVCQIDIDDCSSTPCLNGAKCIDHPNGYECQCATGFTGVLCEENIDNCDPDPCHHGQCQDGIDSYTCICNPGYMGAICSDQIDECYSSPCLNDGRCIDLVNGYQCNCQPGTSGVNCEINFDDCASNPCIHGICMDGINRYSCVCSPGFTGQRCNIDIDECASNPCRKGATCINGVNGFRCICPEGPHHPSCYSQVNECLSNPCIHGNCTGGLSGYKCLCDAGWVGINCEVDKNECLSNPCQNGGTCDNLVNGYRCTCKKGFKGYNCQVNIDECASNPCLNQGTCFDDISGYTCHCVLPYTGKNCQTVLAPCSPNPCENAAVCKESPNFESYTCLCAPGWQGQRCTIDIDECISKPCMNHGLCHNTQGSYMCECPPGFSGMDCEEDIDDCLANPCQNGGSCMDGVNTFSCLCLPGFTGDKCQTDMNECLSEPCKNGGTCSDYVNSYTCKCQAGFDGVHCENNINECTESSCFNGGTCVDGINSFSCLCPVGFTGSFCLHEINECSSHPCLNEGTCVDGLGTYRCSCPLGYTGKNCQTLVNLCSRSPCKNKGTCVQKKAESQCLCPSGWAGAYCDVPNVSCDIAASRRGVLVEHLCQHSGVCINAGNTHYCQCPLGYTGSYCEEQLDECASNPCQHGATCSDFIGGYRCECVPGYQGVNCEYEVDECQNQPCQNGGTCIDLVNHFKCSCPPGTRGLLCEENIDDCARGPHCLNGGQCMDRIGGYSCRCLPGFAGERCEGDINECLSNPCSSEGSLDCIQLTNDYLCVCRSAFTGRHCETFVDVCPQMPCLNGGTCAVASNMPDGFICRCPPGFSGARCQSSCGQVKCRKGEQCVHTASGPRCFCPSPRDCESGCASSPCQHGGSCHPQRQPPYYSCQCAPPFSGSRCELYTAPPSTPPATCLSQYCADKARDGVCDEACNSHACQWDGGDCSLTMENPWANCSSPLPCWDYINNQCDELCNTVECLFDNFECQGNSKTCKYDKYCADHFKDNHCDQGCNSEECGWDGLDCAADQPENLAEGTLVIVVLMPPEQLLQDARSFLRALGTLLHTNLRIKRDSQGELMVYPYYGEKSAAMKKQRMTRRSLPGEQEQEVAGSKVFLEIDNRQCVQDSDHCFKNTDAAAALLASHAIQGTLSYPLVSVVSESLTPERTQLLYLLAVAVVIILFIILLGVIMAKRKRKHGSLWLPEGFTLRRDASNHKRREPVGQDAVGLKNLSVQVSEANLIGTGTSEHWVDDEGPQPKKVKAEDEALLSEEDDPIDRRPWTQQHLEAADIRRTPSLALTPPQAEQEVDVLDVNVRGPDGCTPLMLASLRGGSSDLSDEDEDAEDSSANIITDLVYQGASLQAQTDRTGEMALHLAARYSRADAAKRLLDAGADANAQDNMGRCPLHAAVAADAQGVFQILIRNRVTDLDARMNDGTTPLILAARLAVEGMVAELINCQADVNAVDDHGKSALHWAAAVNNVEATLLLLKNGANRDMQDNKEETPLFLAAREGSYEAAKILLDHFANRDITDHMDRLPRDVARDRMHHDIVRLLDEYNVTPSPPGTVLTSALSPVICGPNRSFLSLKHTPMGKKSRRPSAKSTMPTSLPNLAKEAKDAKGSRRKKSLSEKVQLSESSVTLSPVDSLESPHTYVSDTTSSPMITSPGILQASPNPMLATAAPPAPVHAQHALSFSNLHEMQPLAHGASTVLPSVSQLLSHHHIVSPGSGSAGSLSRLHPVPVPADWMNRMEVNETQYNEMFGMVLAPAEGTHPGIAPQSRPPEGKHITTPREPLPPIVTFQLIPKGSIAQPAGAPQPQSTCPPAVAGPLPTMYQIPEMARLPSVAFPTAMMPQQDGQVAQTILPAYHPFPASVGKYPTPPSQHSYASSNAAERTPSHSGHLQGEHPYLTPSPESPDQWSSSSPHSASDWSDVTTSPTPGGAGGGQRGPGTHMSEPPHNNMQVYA
Chain of Pro-neuregulin-1, membrane-bound isoform (Homo sapiens) (Q02297 whole entry, looked up, the tested form may be a part, canonical isoform): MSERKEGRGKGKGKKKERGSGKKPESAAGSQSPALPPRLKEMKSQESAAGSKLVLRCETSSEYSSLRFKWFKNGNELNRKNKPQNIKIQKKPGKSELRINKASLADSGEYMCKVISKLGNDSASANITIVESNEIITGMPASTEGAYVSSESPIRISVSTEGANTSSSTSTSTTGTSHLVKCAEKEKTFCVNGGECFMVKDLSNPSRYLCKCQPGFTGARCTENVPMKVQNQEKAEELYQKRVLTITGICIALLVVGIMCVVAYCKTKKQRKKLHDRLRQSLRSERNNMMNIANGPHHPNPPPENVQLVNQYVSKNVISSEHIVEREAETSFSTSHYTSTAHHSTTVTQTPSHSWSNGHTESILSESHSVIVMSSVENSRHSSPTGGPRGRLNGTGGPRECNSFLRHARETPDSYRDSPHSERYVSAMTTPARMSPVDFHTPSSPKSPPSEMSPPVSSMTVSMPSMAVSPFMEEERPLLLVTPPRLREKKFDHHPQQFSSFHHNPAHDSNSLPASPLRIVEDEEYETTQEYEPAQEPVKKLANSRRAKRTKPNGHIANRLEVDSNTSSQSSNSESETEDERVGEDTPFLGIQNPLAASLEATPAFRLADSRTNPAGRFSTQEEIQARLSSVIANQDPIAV

With `COc1ccc(CCNC(=O)[C@@H]2c3ccccc3C(=O)N(Cc3ccc(OC(F)(F)F)cc3)[C@H]2c2ccc(CO)cc2)cc1`, the composite z-score is 0.111 in assay [1]; 0.321 in [2]; -0.0937 in [3]; 0.252 in [4]; 0.0125 in [5]; 0.75 in [6]. The composite z-score was 0.882 in [7]; 0.322 in assay [9]; -0.0672 in assay [10]; 1.55 in assay [11]; 2.48 in [15]; -0.169 in assay [17]. The composite z-score is 0.54 in [18], 0.342 in assay [19] and -0.0967 in assay [20]. The z-score in assay [8] was -2.61 (inactive); in assay [12], -0.392 (inactive); in assay [13], -0.51 (inactive); in [14], -0.0066 (inactive); in assay [16], -0.652 (inactive).
As to `O=C1O[C@H](c2ccccc2)[C@H](c2ccccc2)N2[C@H]1[C@@H](C(=O)N1CCN(c3ncccn3)CC1)[C@]1(C(=O)Nc3ccccc31)[C@H]2c1ccc(OCCO)cc1`, the composite z-score is -0.371 in assay [1]; 0.0417 in assay [2]; -0.106 in assay [3]; 0.309 in assay [4]; 1.18 in assay [5]; 0.0248 in assay [6]. For the same compound, the composite z-score was 1.31 in [7]; 0.348 in assay [9]; 0.34 in [10]; 1.56 in [11]; 2.35 in assay [15]; -0.037 in assay [17]. Moreover, the results for the composite z-score in assay [18], in assay [19] and in assay [20] were 1.88, 1.1 and -0.0763, respectively. In addition, the z-score is 1.03 (inactive) in [8]; 2.72 (inactive) in assay [12]; 0.573 (inactive) in [13]; 4.75 (inactive) in assay [14]; 2.9 (inactive) in assay [16].
Take `CN(C)CCCNC(=O)[C@@]1(Cc2ccccc2I)c2ccccc2C(=O)N(Cc2ccccc2C(F)(F)F)[C@H]1c1ccc(CO)cc1`: the composite z-score was 0.459 in [1]; -1.14 in assay [2]; -0.22 in assay [3]; -0.935 in assay [4]; -0.936 in assay [5]; 1.74 in [6]. Moreover, the composite z-score in assay [7] is 1.23; in [9], -0.309; in assay [10], -0.0645; in assay [11] it was 1.05; in [15], 3.45; in assay [17], -0.16. Further, the composite z-score in [18] is -1.16; in assay [19], -0.848; in assay [20], -0.295. In addition, the z-score was -1.1 (inactive) in assay [8]; -0.0554 (inactive) in assay [12]; -19.8 (active) in assay [13]; -2.58 (inactive) in [14]; -0.971 (inactive) in assay [16].
On to `CN1C=C(C(=O)OCCS(C)(=O)=O)C(C(=O)OCCS(C)(=O)=O)=CC(CCCO)=CC1C1CC1` (stereo not given), for which the composite z-score in assay [1] was -0.135; in [2], 0.0461; in assay [3] it was -0.128; in [4], 0.427; in assay [5], 0.213; in assay [6] it was 1.04. The composite z-score in [7] was 1.25; in assay [9], -0.0228; in [10], -0.0618; in assay [11], 0.0371; in [15], 0.826; in assay [17] it was -0.145. The composite z-score is 0.332 in [18], 0.574 in [19] and -0.068 in assay [20]. The z-score in assay [8] was -0.483 (inactive); in [12], -0.298 (inactive); in [13], -0.0029 (inactive); in assay [14], -0.692 (inactive); in assay [16], 0.731 (inactive).
`O=c1cccc(C=Cc2ccccc2)o1`: the composite z-score in [1] was 0.236; in assay [2], -0.609; in assay [3], -0.144; in assay [4], -0.0239; in assay [5] it was -1.03; in assay [6] it was -0.458. Also, the composite z-score in [7] was -0.0882; in assay [9], -0.369; in assay [10], -0.0994; in assay [11], -0.127; in assay [15], -0.756; in [17] it was -0.214. Also, the figures for the composite z-score in [18], in assay [19] and in assay [20] were 0.104, -1.13 and -0.142, respectively. For the same compound, the z-score in [8] was 0.242 (inactive); in [12] it was -0.411 (inactive); in assay [13], -1.06 (inactive); in [14], 1.14 (inactive); in assay [16] it was 0.573 (inactive).
